Growth data for 25 compounds are collected here from PubChem BioAssay (NCI).

Common to all, as to experiment: NCI-60 one-dose screen, 48 h (100 = growth as untreated, 0 = no growth, -100 = all killed)
Conditions in all cases: 10 µM unless noted

Assay [1] relates to HCT-15 colon.
The test system of assay [2] is HT29 colon.
The subject of assay [3] is SNB-75 CNS.
For assay [4], the system named is SNB-19 CNS.
For assay [5], the system named is U251 CNS.
Assay [6] relates to PC-3 prostate.
For assay [7], the system named is SK-MEL-5 melanoma.
Assay [8] relates to UACC-62 melanoma.
The test system of assay [9] is LOX IMVI melanoma.
The test system of assay [10] is SK-MEL-28 melanoma.

Compounds without any hit were thinned out: in the full panel of roughly 83,000, 20% have a hit.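 Treatment: one concentration, 48 hours, 96-well format. Scoring: percent growth, with anything below 10 considered active.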 A number with no mark means an inactive call. Activity calls are given as the source filed them.

Consider `CCOC(=O)[C@@H](C)C[C@H](Cc1ccccc1)NC(=O)c1csc([C@@H](C[C@H](C(C)C)N(C)C(=O)[C@@H](NC(=O)[C@H]2C[C@H](O)CCN2C)C(C)C)OC(C)=O)n1`, for which the growth in [1] is 9.76% (active); in assay [2] it was 0.338% (active); in assay [3], 10.6%; in assay [4], 21.8%; in assay [5], 10.1%; in assay [6], 24.5%. Further, the growth was -4.08% (active) in assay [7], 38.4% in assay [8], 18.2% in assay [9] and 51.1% in [10].

Consider `CCCCCCCCCCCCCCCCCCOc1ccccc1COP(=O)(O)OOCC[N+](C)(C)C`, for which the growth in assay [1] is 41.2%; in assay [2], -11.4% (active); in assay [3] it was -4.01% (active); in assay [4], -13.9% (active); in assay [5], -58.8% (active); in [6], -25.5% (active). For the same compound, the growth in assay [7] is -72.9% (active); in assay [8] it was -11.5% (active); in assay [9], -88.1% (active); in assay [10], 21.4%.

`COc1ccc2c(c1)c(C1(O)CC(CSC#N)OC1=O)cn2C(=O)c1ccc(Cl)cc1` (stereo not given): the growth is 98.7% in [1]; 110% in [2]; 83.7% in [3]; 99.3% in assay [4]; 102% in assay [5]; 96.2% in assay [6]. The growth in assay [7] was 111%; in assay [8] it was 88.6%; in assay [9], 97.8%; in assay [10], 150%.

In the case of `O=C1C2CCC1C(N1CCCC1)CC2` (stereo not given), the growth in assay [1] was 98.6%; in [2] it was 102%; in assay [3] it was 79.8%; in assay [4], 102%; in [5] it was 100%; in [6], 93.1%. The growth in assay [7] is 99.9%; in [8] it was 96.6%; in assay [9], 97.8%; in assay [10] it was 102%.

Regarding `COC(=O)CC[C@H](Cc1ccccc1)NC(=O)c1csc([C@@H](C[C@H](C(C)C)N(C)C(=O)[C@@H](NC(=O)[C@H]2CCCCN2C)C(C)C)OC(C)=O)n1`, the growth is 57.6% in assay [1]; 5.29% (active) in assay [2]; 34.3% in assay [3]; 44.2% in assay [4]; 12.5% in assay [5]; 39.8% in [6]. The growth was -13.4% (active) in [7], 34.4% in assay [8], 29.3% in assay [9] and 77.3% in [10].

For the compound `C[C@@]12CC=C3c4nc(Nc5cccc(O)c5)sc4CC[C@]3(C)[C@H]1CC[C@]1(C)C(=O)CC[C@@H]21`, the growth was -47.9% (active) in [1]; -29% (active) in assay [2]; 37.3% in assay [3]; 57.9% in assay [4]; 18.8% in assay [5]; 28.1% in assay [6]. Also, the growth is 64.8% in assay [7], 28.8% in assay [8], -52.7% (active) in [9] and 41.2% in assay [10].

`CC(=O)O[C@H]1CC[C@@]2(C)C(=CC[C@H]3[C@@H]4C[C@@H](N5CC5)[C@H](C(C)=O)[C@@]4(C)CC[C@@H]32)C1`: the growth in assay [1] is 91.6%; in assay [2] it was 85.9%; in assay [3], 79.2%; in assay [4] it was 100%; in assay [5], 91.5%; in assay [6] it was 77.9%. Also, the growth was 85.2% in [7], 92.8% in [8], 87.6% in [9] and 102% in assay [10].

In the case of `O=C(Nc1ccc([N+](=O)[O-])cc1)C(Cl)(Cl)Cl`, the growth was 80.8% in [1]; 101% in assay [2]; 96.6% in [3]; 94.7% in assay [4]; 93.9% in [5]; 95.1% in assay [6]. Further, the growth in assay [7] is 99.4%; in assay [8], 84.9%; in assay [9], 63.3%; in [10] it was 103%.

Consider `C/C(=C\c1ccn(-c2ccccc2N)n1)[C@@H]1C[C@@H]2O[C@]2(C)CCC[C@H](C)[C@H](O)[C@@H](C)C(=O)C(C)(C)[C@@H](O)CC(=O)O1`, for which the growth in assay [1] was 16.6%; in [2], 15.1%; in assay [3], -4.54% (active); in assay [4], 29.1%; in [5], 27.2%; in assay [6], 14.3%. The growth in [7] is 12.2%; in assay [8] it was 19.9%; in [9] it was 28.5%; in assay [10] it was 58.8%.

Turning to `Cc1cc(N(CCCl)CCCl)ccc1C=Nc1ccccc1-c1ccccc1`, the growth in assay [1] was 79.4%; in [2] it was 89.3%; in [3], 66.1%; in assay [4], 77.9%; in assay [5], 63.3%; in assay [6] it was 85.5%. Besides, the growth is 85.7% in assay [7], 6.46% (active) in assay [8], 66.3% in assay [9] and 95.2% in assay [10].

For `CC(C)=CCC[C@H](C(=O)O)[C@@H]1CC[C@]2(C)C3=C(CC[C@@]12C)[C@@]1(C)CC[C@H](O)C(C)(C)[C@@H]1CC3`, the growth in assay [1] is 97.7%; in assay [2], 91%; in assay [3], 90.1%; in [4] it was 97.1%; in assay [5] it was 94.5%; in [6], 84.8%. In addition, the growth in [7] was 103%; in assay [8], 96.1%; in assay [9], 102%; in [10], 103%.

In the case of `ClC1=C(Cl)C(Cl)(C2(Cl)C(Cl)=C(Cl)C(Cl)=C2Cl)C(Cl)=C1Cl`, the growth in assay [1] was -41.9% (active); in [2] it was -64.2% (active); in [3], 62%; in assay [4], 10.5%; in assay [5] it was -11.3% (active); in assay [6], -8.81% (active). Besides, the growth is -21.8% (active) in assay [7], -18.6% (active) in assay [8], -85.5% (active) in [9] and -18.1% (active) in assay [10].

On to `COc1cc(C=Nc2cccc(Br)c2)ccc1N(CCCl)CCCl`, for which the growth in [1] was 82.4%; in [2], 63.4%; in [3], 69.1%; in [4], 91.9%; in assay [5], 73%; in [6], 68.4%. Further, the growth was 86% in [7], 76.1% in assay [8], 68.7% in [9] and 116% in assay [10].

Consider `Cc1cc(C)cc(Nc2nc3c(s2)CC[C@@]2(C)C3=CC[C@@H]3[C@@H]2CC[C@]2(C)C(=O)CC[C@@H]32)c1`, for which the growth in assay [1] is 19.1%; in [2] it was 12.3%; in assay [3], 70.5%; in [4] it was 60.1%; in assay [5], 46.6%; in assay [6], 33.1%. For the same compound, the growth in assay [7] was 91.6%; in assay [8] it was 52.9%; in [9] it was 4.43% (active); in assay [10], 59.1%.

With `CC[C@H](C)[C@H](NC(=O)[C@H]1CCCCN1C)C(=O)N(C)[C@H](C[C@@H](OC(C)=O)c1nc(C(=O)N[C@@H](Cc2ccccc2)C[C@H](C)C(=O)OC)cs1)C(C)C`, the growth in [1] was 5.1% (active); in assay [2] it was -3.46% (active); in assay [3], 31.8%; in assay [4] it was 31.4%; in assay [5], 11.8%; in assay [6], 23.7%. The growth in [7] is -69.5% (active); in [8], 43.6%; in assay [9] it was 8.61% (active); in assay [10], 53.6%.

For the compound `c1ccc(CSC(c2ccccc2)c2ccccc2)cc1`, the growth in [1] is 106%; in assay [2], 84.1%; in assay [3], 119%; in [4], 104%; in [5], 102%; in assay [6] it was 104%. For the same compound, the growth in [7] is 112%; in [8], 103%; in assay [9], 100%; in assay [10] it was 143%.

For `CC(C)COC(C[N+](=O)[O-])C(Cl)(Cl)Cl` (stereo not given), the growth in [1] was 105%; in assay [2], 106%; in assay [3] it was 90.4%; in [4], 106%; in assay [5], 95.7%; in [6], 91%. Also, the growth in assay [7] is 112%; in assay [8], 101%; in assay [9] it was 103%; in [10], 99.4%.

As for `O=C1C(=Cc2cn(Cc3ccccc3)c3ccccc23)C(=O)N(Cc2ccccc2)C(=O)N1Cc1ccccc1`, the growth in [1] was 85.8%; in [2] it was 111%; in assay [3], 45%; in [4], 87.1%; in assay [5], 75.7%; in [6], 90.3%. For the same compound, the growth in [7] was 104%; in assay [8], 53.1%; in assay [9] it was 87.2%; in [10], 110%.

For the compound `CC(C)(C)C(=O)OCOP(=O)(NCc1ccccc1)C1CCCN(O)C1=O` (stereo not given), the growth in [1] was 22.5%; in assay [2] it was 21.5%; in assay [3], 70.6%; in [4], 37.9%; in assay [5], 13.8%; in [6] it was 67.7%. Further, the growth in assay [7] is 31.2%; in assay [8], 19.5%; in [9], 51.9%; in assay [10], 17%.

Take `O=C1CCC2(O)[C@@H]3Cc4ccc(O)c5c4[C@]2(CCN3Cc2ccoc2)C1O5` (stereo not given in full): the growth in [1] is 100%; in assay [2], 102%; in assay [3], 85.1%; in [4] it was 101%; in assay [5] it was 101%; in assay [6] it was 44.2%. The growth in assay [7] is 100%; in assay [8] it was 109%; in assay [9], 92.2%; in assay [10] it was 115%.

With `CC(=O)OCc1cc[c]([Hg][Cl])o1`, the growth is 5.8% (active) in [1]; 46% in [2]; 42.7% in assay [3]; 45.2% in assay [4]; 7.54% (active) in assay [5]; 43.8% in assay [6]. The growth is 42.6% in [7], 47.8% in assay [8], -50.5% (active) in assay [9] and 12.3% in assay [10].

`COc1cc(C=Nc2cccc(C(=O)O)c2)ccc1N(CCCl)CCCl`: the growth in [1] is 97.8%; in assay [2] it was 98.1%; in assay [3], 101%; in [4] it was 102%; in [5], 100%; in [6] it was 101%. For the same compound, the growth in assay [7] is 98.7%; in assay [8], 96.7%; in [9], 101%; in assay [10], 103%.

As to `COC(=O)[C@@]1(C)CC[C@]2(C)CC[C@]3(C)C4=CC(=O)c5c(cc(O)c(O)c5C)[C@]4(C)CC[C@@]3(C)[C@@H]2C1`, the growth is 36.9% in assay [1]; 90.2% in assay [2]; 112% in [3]; 60.5% in [4]; 42% in [5]; 33.8% in assay [6]. Further, the growth in [7] is 7.93% (active); in assay [8], 28.3%; in assay [9], 50.7%; in assay [10], 91.3%.

With `COc1cc(C=C2c3ccccc3C(=O)c3ccccc32)ccc1OCCCCOc1cc2c(cc1OC)C(=O)N1CCCC1C=N2` (stereo not given), the growth is -75.6% (active) in assay [1]; -64.6% (active) in [2]; -90.9% (active) in assay [3]; -89.2% (active) in assay [4]; -100% (active) in assay [5]; -45.9% (active) in assay [6]. Moreover, the growth in [7] was -92.4% (active); in assay [8], -90.1% (active); in assay [9] it was -100% (active); in assay [10] it was -82.8% (active).

As to `COc1ccc(/C=C\c2cc(OC)c(OC)c(OC)c2)c(NS(=O)(=O)c2ccc(F)cc2)c1O`, the growth in assay [1] was 6.21% (active); in [2] it was 12.5%; in assay [3] it was 34.9%; in assay [4], 37.4%; in assay [5] it was 19.1%; in [6] it was 31.3%. Also, the growth is -28.4% (active) in [7], 40.1% in assay [8], 19.3% in assay [9] and 63.2% in assay [10].
